An excerpt weighted towards active compounds, which were near 4.1% of everything screened.
hcDAF12 agonist – activators of H. contortus DAF-12 nuclear receptor. hit rate 1.4% among 370,000. HEK293 hcDAF-12 lit1-tk-luc reporter, luminescence; 0% DMSO, 100% Δ7-dafachronic acid. activation, % at 6.8 µM;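 active = activation above the mean of all tested compounds plus 3 SD, cut at about 5.5% in these data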
DAX1 inh-1 – blocks DAX1 repression of SF-1 activated StAR promoter; HEK293T StAR-luciferase reporter, SF-1/DAX-1 repression relief; inhibition, % at 6.8 µM; hit rate 1.1% among 370,000;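 active = inhibition above the mean over all tested compounds plus 3 SD, cut at about 3.6% in these data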;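 also: higher inhibition means more luminescence from relief of DAX-1 repression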
DAX1 inh-2 – NR0B1 (DAX1) inhibition | HEK293 Gal4-DAX1 luciferase reporter, luminescence | inhibition, % at 6.75 µM | hit rate 0.99% among 340,000 | AID 504766;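 active = inhibition above the mean over all tested compounds plus 3 SD, cut at about 4.2% in these data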;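 also: inhibition shows as a rise in luminescence from relieved DAX1 repression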
Target sequence (P51843 207-470 limits assumed): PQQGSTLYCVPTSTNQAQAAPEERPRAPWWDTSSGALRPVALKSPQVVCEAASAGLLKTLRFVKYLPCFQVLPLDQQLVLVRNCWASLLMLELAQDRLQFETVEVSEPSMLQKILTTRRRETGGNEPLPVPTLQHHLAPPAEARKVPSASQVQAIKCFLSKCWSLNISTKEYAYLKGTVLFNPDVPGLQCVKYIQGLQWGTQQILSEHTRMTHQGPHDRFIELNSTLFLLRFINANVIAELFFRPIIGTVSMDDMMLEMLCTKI
hgDAF12 agonist – activates the H. glycines DAF-12 receptor ligand-binding domain; HEK293 GAL4-hgDAF12 UAS-luciferase reporter, agonist luminescence; normalized to butyrate control; activation, % at 6.8 µM; hit rate 1.8% among 370,000; AID 687014;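 active = activation above a cutoff set at the mean of all screened compounds plus 3 SD, cut at about 10% in these data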
ssDAF12 agonist – activates DAF-12 receptor from parasite S. stercoralis; HEK293 ssDAF-12/GRIP1 lit1-tk-luc reporter, luminescence; % of 3 µM dafachronic acid response; activation, % at 6.8 µM; hit rate 1% among 370,000; AID 652126;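 active = activation above the mean over all tested compounds plus 3 SD, cut at about 0.9% in these data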
DAX1 conf – confirmation of human DAX1 (NR0B1) inhibitors | HEK293T StAR-promoter luciferase reporter, SF-1/DAX-1 repression | AID 652134 | shares compounds with DAX1 inh-1 | inhibition, % at 6.8 µM | hit rate 87% among 2,400;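 active = inhibition above the average of every tested compound plus 3 SD, cut at about 3.8% in these data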;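 also: active compounds raise luminescence by relieving repression of the StAR reporter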
SF1 AF2mut Luc – counter-screen for DAX1 inhibitors: nonselective inhibitors with SF-1 AF2 mutant; HEK293 StAR-luciferase, luminescence; hit rate 78% among 2,400; inhibition, % at 6.8 µM; shares compounds with DAX1 inh-1;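 active = inhibition above the mean of all tested compounds plus 3 SD, cut at about 3% in these data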
LXR ag – counter-screen for hcDAF-12 agonists: agonists of human LXR-beta; 3,400 tested, under 10 active; shares compounds with hcDAF12 agonist; activation, % at 6.8 µM; HEK293 Gal4-LXR tk-luc reporter, luminescence, 24 h; normalized: DMSO 0%, positive control 100%;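 active = mean percent activation of the reporter above a cutoff set as the average over tested compounds plus their standard deviation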
Target sequence (P55055 whole entry, looked up, the tested form may be a part): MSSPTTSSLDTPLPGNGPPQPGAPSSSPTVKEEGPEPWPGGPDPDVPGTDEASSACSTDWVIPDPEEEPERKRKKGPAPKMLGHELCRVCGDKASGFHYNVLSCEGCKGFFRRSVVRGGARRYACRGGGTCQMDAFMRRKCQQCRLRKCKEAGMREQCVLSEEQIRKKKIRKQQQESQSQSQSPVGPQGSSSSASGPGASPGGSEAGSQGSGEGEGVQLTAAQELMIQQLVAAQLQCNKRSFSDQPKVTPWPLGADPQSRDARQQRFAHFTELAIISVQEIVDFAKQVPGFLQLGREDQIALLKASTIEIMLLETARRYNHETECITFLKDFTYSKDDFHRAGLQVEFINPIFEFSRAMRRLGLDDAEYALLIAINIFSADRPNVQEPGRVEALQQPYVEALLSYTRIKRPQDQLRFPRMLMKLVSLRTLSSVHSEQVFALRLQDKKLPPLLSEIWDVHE
hcDAF12 ag – hcDAF-12 agonism, confirmation assay | shares compounds with hcDAF12 agonist | hit rate 61% among 3,400 | activation, % at 6.8 µM | HEK293 hcDAF-12 lit1-tk-luc reporter, luminescence; % of Δ7-dafachronic acid response;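 active = mean activation across triplicate tests above the threshold derived from the earlier primary screen, cut at about 5.5% in these data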
hgDAF12 conf – confirmation of H. glycines DAF-12 agonists; shares compounds with hgDAF12 agonist; hit rate 80% among 3,300; activation, % at 6.8 µM; HEK293 GAL4-hgDAF12 luciferase reporter, agonist mode; percent of butyrate response;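 active = mean activation over triplicate wells above the hit cutoff derived from the earlier primary screen, cut at about 11% in these data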
LXRb DAF12 ctr – LXR-beta agonism as DAF-12 counter-screen | shares compounds with hgDAF12 agonist | HEK293 Gal4-LXR luciferase reporter, 24 h | activation, % at 6.8 µM | 3,300 tested, under 10 active | AID 743051;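 active = mean activation of the triplicate above a set limit carried over from the primary screen, none filed active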
Hits are given with their value; – = inactive; · = not tested or not shown.

SMILES	hcDAF12 agonist	DAX1 inh-1	DAX1 inh-2	hgDAF12 agonist	ssDAF12 agonist	DAX1 conf	SF1 AF2mut Luc	LXR ag	hcDAF12 ag	hgDAF12 conf	LXRb DAF12 ctr
Clc1ccc(/C=C/c2nc3ccccc3[nH]2)cc1	7.7	4.5	–	13.6	–	11.1	5.8	–	8.9	13.2	–
CC[C@@H]1CCCCc2ccccc2[C@H](C(=O)C[C@@H](O)CC(C)=O)OC1=O	–	–	–	–	–	·	·	·	·	·	·
CC(=O)C1=C(C)NC(SCC(=O)c2ccc(Cl)cc2)=C(C#N)C1CC(C)C (stereo unspecified)	–	–	–	–	–	·	·	·	·	·	·
Cc1ccc(CNC(=O)c2cc(C)nn2-c2ccccc2)cc1	–	–	–	–	–	·	·	·	·	·	·
Cc1cc(/C=C(\C#N)C(=O)Nc2ccccc2F)c(C)[nH]1	–	12	–	17	–	15	5.5	·	·	16	–
COc1cccc2[nH]c(-c3ccccn3)nc12	6.4	7.2	·	18	–	8.6	5.6	·	·	16	–
CNC(=S)Nc1cccc2[nH]ncc12	–	–	–	–	–	·	·	·	·	·	·
CC1=CCC(C(=O)O)C(C(=O)Nc2ccc(-c3nc4ccc(C)cc4s3)cc2)C1 (stereo unspecified)	6.7	6.1	–	13.5	1.9	–	–	–	–	–	–
CC(C)C(=O)Nc1ccc2nn(-c3ccc(F)cc3)nc2c1	·	·	–	·	·	·	·	·	·	·	·
O=C(C=Cc1cccs1)c1cccs1	–	–	–	–	–	·	·	·	·	·	·
O=C(NN=C1CCCC1)c1[nH]c2ccc(Cl)cc2c1-c1ccccc1	–	–	·	–	–	·	·	·	·	·	·
CC1CCN(C(=O)c2ccc3ccccc3c2)CC1	–	7.9	–	13.6	–	6.8	3.8	·	·	14.7	–
Cc1ccccc1C(=O)N[C@H](C(=O)N1CCC[C@H]1C(=O)NCCc1ccccc1Cl)C(C)C	–	–	·	–	–	·	·	·	·	·	·
C(=N\Nc1nncc2ccccc12)/c1ccccn1	–	–	–	–	–	·	·	·	·	·	·
O=C(/C=C/c1ccccc1Cl)Nc1cccc(O)c1	10.3	5.8	–	24.3	–	17.3	10.7	–	6.5	19.9	–
COC(=O)c1cc2c(c3c4cc(OC)ccc4n(C(=O)c4ccccc4)c13)C(=O)N(C1CCCCC1)C2	–	–	·	–	–	·	·	·	·	·	·
COC(=O)[C@]12C[C@H](CC(=O)NCCCN3CCCC3=O)C(=O)N(Cc3ccccc3)C1=C[C@H](C(C)C)O[C@@H]2C1CC1	–	–	·	–	–	·	·	·	·	·	·
C/C(=N\NC(=O)c1sccc1C)c1ccncc1	9.1	18	–	20	1.1	4.9	2.9	–	–	14	–
O=C(O)C(=O)/C(=C\c1ccc(Cl)cc1)c1ccc2ccccc2n1	14	7.8	–	14	2.5	9.1	4.6	–	11	–	–
O=C(Nc1ccc2ccccc2c1)c1ccccc1Cl	9.3	13	–	14	2.3	17	9.2	–	7.7	22	–
Cc1ccccc1/C=N/NC(=O)c1sccc1C	12	6.2	–	27	2.0	15	10	–	–	·	·
Fc1ccccc1CSc1ncnc2c1ncn2C1CCCCO1 (stereo unspecified)	–	6.1	–	14.4	–	8.6	5.0	·	·	12.7	–
c1ccc2oc(-c3csc(NCC4CCCO4)n3)cc2c1 (stereo unspecified)	–	10.1	–	14.9	1.1	12.2	7.0	·	·	15.1	–
Cn1cccc1C(=O)OCC(=O)c1c[nH]c2ccccc12	10.6	4.7	–	13.8	–	16.0	8.1	–	6.3	13.8	–
CCc1ccc(NCc2nc3ccccc3c(=O)[nH]2)cc1	11	5.1	–	15	2.4	14	9.3	–	7.6	·	·
SMILES	hcDAF12 agonist	DAX1 inh-1	DAX1 inh-2	hgDAF12 agonist	ssDAF12 agonist	DAX1 conf	SF1 AF2mut Luc	LXR ag	hcDAF12 ag	hgDAF12 conf	LXRb DAF12 ctr
O=C(/C=C1\OCc2ccccc21)c1ccccc1	9.5	5.6	·	19.4	1.3	7.2	4.8	–	10.8	17.1	–
CC(=O)OC[C@@H]1CN(Cc2cccc(C(F)(F)F)c2)C[C@H](n2cnc3c(NCc4ccco4)ncnc32)O1	–	–	·	–	–	·	·	·	·	·	·
CC(C)(C)c1ccc(-c2nnc(N)s2)cc1	–	5.0	–	17	–	11	7.0	·	·	12	–
N#CCCN(Cc1ccccc1)C(C(=O)NC1CCCCC1)C1CC1 (stereo unspecified)	–	–	·	–	–	·	·	·	·	·	·
CCN1C(=O)[C@H]2[C@@H](c3ccc(C)cc3)N3C(=O)N(c4cccc(Br)c4)C(=O)[C@@]3(CC(C)C)[C@H]2C1=O	–	–	–	–	–	·	·	·	·	·	·
CCC(=O)Nc1ccc2c(c1)C(=O)N(C)[C@@H]1CC[C@@H](CC(=O)NCCN3CCCCC3)O[C@H]1CO2	–	–	·	–	–	·	·	·	·	·	·
COc1ccc(S(=O)(=O)N2CCCCC2c2cc(C(=O)NCc3cccnc3)no2)cc1 (stereo unspecified)	–	–	·	–	–	·	·	·	·	·	·
Cc1cc(-c2nc3cc(F)ccc3s2)ccc1N	18.1	7.0	–	19.9	3.7	8.4	4.5	–	16.9	23.6	–
CC(C)Oc1ccc(C(=O)NC2CCCCC2)cc1	–	–	–	–	–	·	·	·	·	·	·
Cc1ccc(C(=O)Oc2oc(-c3ccco3)nc2C=Nc2ccc(Cl)cc2)cc1	8.3	4.6	–	–	–	7.9	4.7	–	–	·	·
O=C(N/N=C/c1ccccn1)c1ccccc1	–	–	–	–	–	·	·	·	·	·	·
O=c1[nH]c2ccccc2cc1-c1nnn(-c2ccc(F)cc2)n1	–	–	–	–	–	·	·	·	·	·	·
CCSc1nc(-c2ccccc2)c(C#N)c(=O)[nH]1	–	–	–	–	–	·	·	·	·	·	·
COc1cccc(/C=C/C(=O)Nc2ccc3c(c2)OCCO3)c1OC	7.7	10	–	19	–	11	5.3	–	5.9	17	–

Screens as filed in PubChem.
